Measured values reported in PubChem BioAssay AID1259313 (Sanford-Burnham Center for Chemical Genomics, 2017).
Out of some 340,000 compounds screened, about 8,500 (2.5%) were called active. This excerpt belongs to a sample that is enriched for actives. Unmarked numbers belong to inactive results.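 Rule for the calls: active = melting temperature shift of at least 10% of the positive control shift, at one fixed dose; inactive = the rest.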

System: Glutamate receptor ionotropic, NMDA 3A (GRIN3A) ligand-binding domain
Test: binders of NR3A ligand-binding domain, primary screen, biophysical, differential scanning fluorimetry, uHTS (AID 1259313)
Conditions: NR3A LBD differential scanning fluorimetry, at 25 µM, active compounds read high, 0% = protein alone, 100% = glycine-bound protein

Structure (SMILES)	Tm shift relative to glycine control
COc1ccc(CCNC(=O)CN2C(=O)CCSc3ccccc32)c(OC)c1	-7.1%
COc1ccc(C(=O)N2CCC(C(=O)Nc3cccc(C)c3)CC2)cc1OC	-0.09%
CCOc1c(Cl)cc(/C=N/O)cc1OC	10.8% (active)
CCCc1cc(C(=O)Nc2ccc(Cl)cn2)cs1	0.69%
O=C(Nc1ccc2oc(-c3ccc4ccccc4c3)nc2c1)c1cccs1	25.9% (active)
C/C(Cc1ccccc1)=N\NC(=O)CNC(=O)c1cccc(Br)c1	-3.32%
O=C(NCc1ccccn1)Nc1ccc(Cl)cc1	-1.47%
O=C(O)CC1(CC(=O)Nc2cccc(C(F)(F)F)c2)CCCC1	-1.43%
CCCCN(C)C(=O)C1CCN(Cc2ccccn2)CC1	1.37%
O=C(CN(CC1CCCO1)C(=O)CNS(=O)(=O)c1ccc(Cl)cc1)NCc1ccccc1 (centres undefined)	2.76%
O=C(Nc1ccc(C(F)(F)F)cc1)c1cccc(-n2cnnn2)c1	-5.14%
CCOC(=O)c1cccc(NC(=O)C2CCCN(S(=O)(=O)c3cnc[nH]3)C2)c1 (centres undefined)	-1.2%
CC1=NCCN1S(=O)(=O)c1cccc([N+](=O)[O-])c1	0.43%
FC(F)(F)c1ccc(-c2cccc3c2C2CC3CCN2Cc2ccccc2)cc1 (centres undefined)	0.87%
Nc1c(-c2ccc(F)cc2)cnn1C1CCS(=O)(=O)C1 (centres undefined)	-1.17%
Cc1cc(C)cc(NC(=O)CSc2ccccc2)c1	0.84%
CCOc1cc(C=NNC(=O)CCCC(=O)NN=Cc2ccc(O)c(OCC)c2)ccc1O	1.26%
COc1ccc2nc(NC(=O)c3ccc(Br)s3)sc2c1	31.3% (active)
Cc1nc(/N=C(\N)NC(=O)NC2CCCCC2)nc2ccccc12	-0.41%
O=C(Nc1ccccc1-c1ccccc1)c1cccs1	-0.76%

Structure (SMILES)	Tm shift relative to glycine control
CCn1c(SCCC(C)C)nnc1-c1c[nH]c2ccccc12	-26.6%
S=c1[nH]nc(-c2cccs2)n1/N=C/c1cccs1	0.68%
Cc1nn(C)c(Cl)c1CN1CCC(Oc2ccc(C(=O)N3CCCC3)cc2)CC1	12.6% (active)
Cc1nc([N+](=O)[O-])c(NCCCO)n1Cc1ccccc1	-1.5%
COC(=O)CN(C(=S)Nc1ccc(Cl)cc1)C1CC(=O)N(c2ccc(OC)cc2)C1=O (centres undefined)	1.51%
O=C(N/N=C/c1cccc(OCc2ccccc2)c1)c1ccc(Br)o1	-4.34%
COc1ccc2nc(C)cc(Nc3cccc(C(=O)O)c3)c2c1	-1.4%
CCOC(=O)N1CCN(C(=O)C(=O)Nc2sc3c(c2C#N)CC(C)(C)OC3)CC1	-1.52%
CC(=O)Nc1ccc(S(=O)(=O)NC2(C(F)(F)F)C(=O)NC(C)=C2C#N)cc1 (centres undefined)	-1.26%
CN(CC1CCCN(CCc2cccc(C(F)(F)F)c2)C1)C(=O)c1ccc2nc[nH]c2c1 (centres undefined)	1.25%
CCC(C(=O)OCC(=O)Nc1ccc(C(=O)Nc2ccc(OC)cc2)cc1)c1ccccc1 (centres undefined)	22.5% (active)
COc1cccc(NC(=O)CN(C)C(=O)/C=C/c2cn(-c3ccccc3)nc2-c2cccs2)c1	10.7% (active)
CC(/C=N/NC(=O)c1cc(-c2ccc3ccccc3c2)n[nH]1)=C\c1ccco1	16.4% (active)
CN(Cc1ccco1)S(=O)(=O)c1nnc(NC(=O)c2ccccc2)s1	-1.03%
CC(=O)CSc1nnc(CSc2ncccn2)n1C1CCCCC1	-1.13%
COc1cc(C(C)=O)ccc1OC(C)C(=O)Nc1ccc(S(=O)(=O)N2CCCC2)cc1 (centres undefined)	1.81%
CCc1cc2c(SCC(=O)Nc3ncc(Cl)c(C)c3Cl)ncnc2s1	-1.41%
Cc1[nH]n(C)c(=O)c1N=Nc1ccc(S(C)(=O)=O)cc1	1.71%
N/C(=N\c1nc2ccccc2o1)NC(=O)C(Cc1ccccc1)N1C(=O)c2ccccc2C1=O (centres undefined)	-1.81%
Cc1nn(C)c(C)c1S(=O)(=O)N1CCc2ccccc21	-0.32%

Structure (SMILES)	Tm shift relative to glycine control
CCOc1ccc(N=C2NC(=O)S/C2=C\c2ccc(O)cc2)cc1	15.1% (active)
COc1cc(/C=N/Nc2nc3ccccc3s2)ccc1O	20.7% (active)
COc1cc(/C=C/C(=O)OCC(=O)NC2CC2)cc(OC)c1OC	3.83%
CCOc1ccc(NC(=O)CC2C(=O)N(c3ccccc3)C(=O)N2CCOC)cc1 (centres undefined)	-0.16%
CCn1nc(C)c(/C=N/NC(=O)Cc2ccc(Cl)cc2)c1C	1.94%
COC1=CCC2([N+](=O)[O-])CN(CC(=O)O)CC1([N+](=O)[O-])C2 (centres undefined)	-3.94%
COc1ccc(OC)c(Nc2nc(-c3ccc(O)c(O)c3)cs2)c1	19% (active)
Cc1ccc2c(c1)N(CC(=O)N(Cc1ccccn1)Cc1ccco1)C(=O)C(C(C)C)O2 (centres undefined)	0.17%
O=S(=O)(NC1CCCCC1N1CCN(c2ccccc2F)CC1)c1ccccc1 (centres undefined)	-1.62%
COc1ccc(Cc2nnc(N/N=C/c3ccccc3O)[nH]c2=O)cc1OC	-2.87%
O=C(CSC1=NCCS1)Nc1nc(-c2ccccc2)cs1	-5.63%
Cc1cc(C)n2nc(C(=O)OC(C)C(=O)c3cc(C)c(C)cc3C)nc2n1 (centres undefined)	1.24%
O=C(O)c1ccc(NC(=O)c2cn(-c3ccccc3)nc2-c2ccc(Cl)cc2)cc1	12% (active)
CN(c1ccccc1)S(=O)(=O)c1cc(C(=O)Nc2nc3ccccc3[nH]2)ccc1Cl	-0.62%
COc1ccc(N2CCN(C(=O)[C@@H](NC(=O)c3cc(OC)cc(OC)c3)C(C)C)CC2)cc1	-0.58%
C/C(=N\Nc1ccccc1)c1cccs1	1.45%
C(=N\Nc1ccc2ccccc2n1)/c1ccc2c(c1)OCO2	-7.73%
O=C(c1cnn(-c2ccc(Cl)cc2)c1)c1ccccc1O	-2.84%
COc1ccc(-c2ccc3c(c2)C2CC3CCN2CCC#N)cc1 (centres undefined)	0.87%
